# Assay results published in PubChem BioAssay (EPA / NIEHS).
# Inconclusive results are not listed. Active and inactive are the calls of the source. Rule for the calls, unless noted: active = hit-call score of the fitted dose curve at least 0.9, where 1 is the maximum; inconclusive = response in the unintended direction; inactive = score below 0.9.
# Experiments:
# [1] = biological target: Retinoic acid receptor alpha (Homo sapiens) (UniProt P10276); test: ATG_DR5_RAR_CIS: Attagene CIS-FACTORIAL HepG2 Assay for human Retinoic Acid Receptor Alpha (RARE), DR5 submotif (AID 2282934; active = hit-call score of the fitted dose curve at least 0.9, where 1 is the maximum; inactive = score below 0.9); settings: HepG2 Attagene cis-factorial RARE DR5 reporter, mRNA; actives raise or lower the signal
# How it was run: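 Reporter transcripts from a DR5-regulated unit, measured via RT-PCR plus capillary electrophoresis, reflect endogenous RAR activity in transiently transfected human HepG2 liver cells. Exposure lasted 24 h; gain or loss of signal scored against DMSO.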
# [2] = ATG_GLI_CIS: Attagene CIS-FACTORIAL HepG2 Assay for human Zinc Finger Protein GLI1 (AID 2282945; active = hit-call score of the fitted dose curve at least 0.9, where 1 is the maximum; inactive = score below 0.9); settings: HepG2, Attagene cis-factorial reporter mRNA, GLI element; actives raise or lower the signal
# How it was run: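 Bidirectional curve fits relative to DMSO, using reporter mRNA levels from RT-PCR plus capillary electrophoresis. Cells were HepG2 transiently carrying cis-regulated reporter constructs, harvested 24 h after dosing.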
# [3] = ATG_GRE_CIS: Attagene CIS-FACTORIAL HepG2 Assay for human Glucocorticoid Response Elements (GRE) (AID 2282947; active = hit-call score of the fitted dose curve at least 0.9, where 1 is the maximum; inactive = score below 0.9); settings: HepG2 GRE cis-reporter, Attagene multiplex mRNA; actives raise or lower the signal
# How it was run: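 Multiplexed cis-reporter mRNA induction, HepG2, 24 h post-dose. RT-PCR, FAM-labelled, HpaI-digested amplicons by CE. Bidirectional fit vs DMSO.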
# [4] = ATG_PBREM_CIS: Attagene CIS-FACTORIAL HepG2 Assay for human Phenobarbital-responsive Enhancer Module (PBREM) (AID 2282955; active = hit-call score of the fitted dose curve at least 0.9, where 1 is the maximum; inactive = score below 0.9); settings: HepG2 PBREM cis-reporter, Attagene multiplexed transcription; actives raise or lower the signal
# How it was run: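 Endogenous transcription factors in human liver HepG2 cells drive a PBREM cis-element reporter, whose transcript level after 24 h treatment is quantified by RT-PCR with capillary electrophoresis; activity fitted in both directions against DMSO.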
# [5] = ATG_TCF_b_cat_CIS: Attagene CIS-FACTORIAL HepG2 Assay for human T-Cell-Factor with beta-catenin (TCF/b-cat) (AID 2282965; active = hit-call score of the fitted dose curve at least 0.9, where 1 is the maximum; inactive = score below 0.9); settings: HepG2 TCF/beta-catenin cis-reporter transcription, actives raise or lower the signal
# How it was run: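 Endogenous TCF/LEF activity read as reporter transcript level via RT-PCR and capillary electrophoresis fluorescence in transfected HepG2, 24 h exposure; gain or loss of signal fitted against DMSO controls.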
# [6] = biological target: X-box-binding protein 1 (Homo sapiens) (UniProt P17861); test: ATG_Xbp1_CIS: Attagene CIS-FACTORIAL HepG2 Assay for human X-box Binding Protein 1 (XBP1) (AID 2282972; active = hit-call score of the fitted dose curve at least 0.9, where 1 is the maximum; inactive = score below 0.9); settings: HepG2 XBP1 cis-element reporter, Attagene multiplex; actives raise or lower the signal
# How it was run: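 Reporter transcripts were quantified by RT-PCR with fluorescent primer extension and capillary electrophoresis after 24 h chemical exposure. Cells: transiently transfected HepG2 carrying cis-regulated reporter constructs; data fitted bidirectionally relative to DMSO.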
# [7] = ATG_M_32_TRANS: Attagene TRANS-FACTORIAL HepG2 Assay for M32 Transcription Factor (Internal Marker) (AID 2282984); settings: HepG2 Attagene TRANS M32 internal marker reporter
# How it was run: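 Cell-based TRANS-format assay in HepG2: exogenous chimeric GAL4 reporter units transiently expressed, compounds applied 24 h. Reporter mRNA detected by RT-PCR plus capillary electrophoresis; this readout is an internal background marker.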
# [8] = biological target: Transcriptional activator Myb (Homo sapiens) (UniProt P10242); test: ATG_Myb_CIS: Attagene CIS-FACTORIAL HepG2 Assay for human Myeloblastosis (Myb) Proto-Oncogene Transcription Factor (AID 2282986; active = hit-call score of the fitted dose curve at least 0.9, where 1 is the maximum; inactive = score below 0.9); settings: HepG2 Attagene CIS-FACTORIAL Myb reporter transcription; actives raise or lower the signal
# How it was run: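 Reporter transcript levels, quantified by fluorescent RT-PCR and capillary electrophoresis, serve as the read-out. Transfected HepG2 cells carrying cis-promoter reporter units are dosed for 24 hours, and curves are fitted bidirectionally against DMSO controls.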
# [9] = biological target: Nuclear respiratory factor 1 (Homo sapiens) (UniProt Q16656); test: ATG_NRF1_CIS: Attagene CIS-FACTORIAL HepG2 Assay for human Nuclear Respiratory Factor 1 (NRF1) Orphan Gene (AID 2282987; active = hit-call score of the fitted dose curve at least 0.9, where 1 is the maximum; inactive = score below 0.9); settings: HepG2 NRF1 cis-element reporter, Attagene multiplex; actives raise or lower the signal
# How it was run: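 Multiplexed cis-reporter assay, HepG2 cells, 24 h treatment. Total RNA → oligo(dT) RT → PCR with reporter-specific primers → 6-FAM primer extension → HpaI cut → CE. Bidirectional fit vs DMSO.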
# [10] = ATG_NF_kB_CIS: Attagene CIS-FACTORIAL HepG2 Assay for human Nuclear Factor Kappa B (NF-kB) (AID 2282991; active = hit-call score of the fitted dose curve at least 0.9, where 1 is the maximum; inactive = score below 0.9); settings: HepG2 Attagene cis-factorial NF-kB reporter mRNA; actives raise or lower the signal
# How it was run: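 Transient MRTU transfection of human HepG2 liver cells → 24 h chemical exposure → total RNA, oligo(dT) RT → PCR, 6-FAM primer extension, HpaI digest 2 h 37 C → CE fragment analysis. Bidirectional fitting, DMSO negative control.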
# [11] = biological target: human Retinoid X Receptor beta (RXRb), RXRB (gene 6257) (UniProt P28702); test: ATG_RXRb_TRANS: Attagene TRANS-FACTORIAL HepG2 Assay for human Retinoid X Receptor beta (RXRb) (AID 2283013)
# How it was run: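 After a 24 h incubation with test chemical, transfected HepG2 cells carrying NR-Gal4 fusions and GAL4-UAS reporter transcription units yield RNA whose reporter cDNA is FAM-labelled, HpaI-cut and sized by capillary electrophoresis; increases over DMSO are scored.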
# [12] = TOX21_p53_BLA_p2_viability: Viability Assessment in the Tox21 HCT-116 p53 Agonism Beta-lactamase Assay, Phase 2 (AID 2283591);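 note: actives lower the ATP signal meaning cytotoxicity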
# How it was run: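 Cytotoxicity readout: CellTiter-Glo ATP luminescence, 30 min at room temperature, after the beta-lactamase read. Cells were HCT116 exposed 16 h at 37C to compounds pin-transferred at 217-fold dilution from DMSO stocks.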
# [13] = biological target: Cellular tumor antigen p53 (Homo sapiens) (UniProt P04637); test: TOX21_p53_BLA_p2_ratio: Tox21 HCT-116 p53 Agonism Beta-lactamase Assay, Ratio, Phase 2 (AID 2283592)
# How it was run: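 Readout: blue/green (460/530 nm) FRET emission ratio after 2 h CCF4-AM loading at room temperature, excitation 405 nm. HCT116 p53 bla cells, 16 h compound exposure at 37C, 5% CO2; agonist direction fitted against DMSO baseline.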
# [14] = biological target: Cellular tumor antigen p53 (Homo sapiens) (UniProt P04637); test: TOX21_p53_BLA_p3_ratio: Tox21 HCT-116 p53 Agonism Beta-lactamase Assay, Ratio, Phase 3 (AID 2283596)
# How it was run: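 Cells were seeded at 4000/well, rested 5 h at 37C, then dosed with DMSO compound solutions (217-fold dilution) for 16 h. CCF4-AM substrate was loaded for 2 h at room temperature, and the 460/530 nm emission ratio was fitted for gain of signal versus DMSO.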
# [15] = biological target: Cellular tumor antigen p53 (Homo sapiens) (UniProt P04637); test: TOX21_p53_BLA_p5_ratio: Tox21 HCT-116 p53 Agonism Beta-lactamase Assay, Ratio, Phase 5 (AID 2283599)
# How it was run: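 Beta-lactamase reporter ratio (blue 460 nm over green 530 nm, 405 nm excitation) after 2 h CCF4-AM loading, in HCT-116 cells exposed 16 h at 37 C to compounds pinned at 217-fold dilution. Increases relative to DMSO baseline scored.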
# [16] = TOX21_p53_BLA_p5_viability: Viability Assessment in the Tox21 HCT-116 p53 Agonism Beta-lactamase Assay, Phase 5 (AID 2283600)
# How it was run: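 ATP luminescence (CellTiter-Glo, 30 min, RT) served as the viability read-out, with loss of signal indicating cytotoxicity. Compounds in DMSO were pinned at a 217-fold dilution onto 4000 cells/well and incubated 16 h, 37C.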
# [17] = biological target: Cellular tumor antigen p53 (Homo sapiens) (UniProt P04637); test: TOX21_p53_BLA_p4_ratio: Tox21 HCT-116 p53 Agonism Beta-lactamase Assay, Ratio, Phase 4 (AID 2283601)
# How it was run: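 Signal is the blue/green (460nm/530nm) ratio of cleaved versus uncleaved CCF4-AM substrate, read after 2 h substrate loading. Cells were HCT116 carrying the p53-responsive beta-lactamase reporter, dosed 16 h at 37C, 5% CO2; CellTiter-Glo measured in parallel.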
# [18] = biological target: Hepatocyte nuclear factor 4-alpha (Homo sapiens) (UniProt P41235); test: ATG_HNF4a_TRANS: Attagene TRANS-FACTORIAL HepG2 Assay for human Hepatocyte Nuclear Factor 4 alpha (HNF4a) (AID 2282982); settings: HepG2 HNF4a transactivation reporter, mRNA readout
# How it was run: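 Multiplexed reporter assay: transfected HepG2, 24 h exposure, total RNA → oligo(dT) RT → PCR → 6-FAM extension → HpaI digest → CE fluorescence. DMSO = negative control.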
# [19] = ATG_GAL4_TRANS: Attagene TRANS-FACTORIAL HepG2 Assay for GAL4 (Internal Marker) (AID 2282976); settings: HepG2 Attagene TRANS GAL4 internal marker reporter
# How it was run: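 RT-PCR/capillary electrophoresis readout of reporter mRNA. HepG2, transient MRTU transfection (GAL4-UAS reporters), 24 h compound exposure. Background-control endpoint, positive direction vs DMSO baseline.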
# [20] = ATG_Oct_MLP_CIS: Attagene CIS-FACTORIAL HepG2 Assay for human Octamer-Binding Transcription Factor (Oct) (AID 2282993; active = hit-call score of the fitted dose curve at least 0.9, where 1 is the maximum; inactive = score below 0.9); settings: HepG2 Attagene cis-factorial Oct reporter, mRNA; actives raise or lower the signal
# How it was run: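 HepG2, transient MRTU transfection, cis promoter elements; 24 h dosing; RT-PCR/CE fluorescence read-out of reporter mRNA; fit both directions vs DMSO.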
# Cellular tumor antigen p53 (Homo sapiens), sequence (P04637 whole entry, looked up): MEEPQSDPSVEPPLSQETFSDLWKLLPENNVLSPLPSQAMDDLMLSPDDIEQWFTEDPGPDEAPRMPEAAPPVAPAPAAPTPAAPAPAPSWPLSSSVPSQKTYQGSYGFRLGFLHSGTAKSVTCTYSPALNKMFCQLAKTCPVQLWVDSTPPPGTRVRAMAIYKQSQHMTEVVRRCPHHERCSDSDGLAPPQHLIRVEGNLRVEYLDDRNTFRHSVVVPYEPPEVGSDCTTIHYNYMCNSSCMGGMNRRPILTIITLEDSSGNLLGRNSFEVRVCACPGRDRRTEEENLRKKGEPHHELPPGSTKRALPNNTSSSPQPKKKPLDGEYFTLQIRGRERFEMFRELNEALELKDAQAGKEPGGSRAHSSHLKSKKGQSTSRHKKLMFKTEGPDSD
# Transcriptional activator Myb (Homo sapiens), sequence (P10242 whole entry, looked up): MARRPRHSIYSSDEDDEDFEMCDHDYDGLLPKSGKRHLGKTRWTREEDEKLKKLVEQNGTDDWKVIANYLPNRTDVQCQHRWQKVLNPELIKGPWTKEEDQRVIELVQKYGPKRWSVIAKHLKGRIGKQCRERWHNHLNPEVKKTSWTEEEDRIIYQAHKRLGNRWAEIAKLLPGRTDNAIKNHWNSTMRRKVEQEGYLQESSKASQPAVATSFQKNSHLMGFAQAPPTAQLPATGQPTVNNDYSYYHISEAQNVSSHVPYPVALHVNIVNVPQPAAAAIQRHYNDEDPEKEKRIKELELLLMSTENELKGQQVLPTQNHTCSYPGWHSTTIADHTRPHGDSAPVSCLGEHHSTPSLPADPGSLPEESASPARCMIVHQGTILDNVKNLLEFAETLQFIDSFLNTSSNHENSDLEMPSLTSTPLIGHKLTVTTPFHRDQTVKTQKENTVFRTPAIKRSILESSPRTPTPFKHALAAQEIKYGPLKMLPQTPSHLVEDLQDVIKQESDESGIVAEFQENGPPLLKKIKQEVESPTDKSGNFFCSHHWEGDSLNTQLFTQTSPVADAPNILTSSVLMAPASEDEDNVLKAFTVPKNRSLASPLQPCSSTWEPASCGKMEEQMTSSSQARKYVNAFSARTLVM
# Nuclear respiratory factor 1 (Homo sapiens), sequence (Q16656 whole entry, looked up): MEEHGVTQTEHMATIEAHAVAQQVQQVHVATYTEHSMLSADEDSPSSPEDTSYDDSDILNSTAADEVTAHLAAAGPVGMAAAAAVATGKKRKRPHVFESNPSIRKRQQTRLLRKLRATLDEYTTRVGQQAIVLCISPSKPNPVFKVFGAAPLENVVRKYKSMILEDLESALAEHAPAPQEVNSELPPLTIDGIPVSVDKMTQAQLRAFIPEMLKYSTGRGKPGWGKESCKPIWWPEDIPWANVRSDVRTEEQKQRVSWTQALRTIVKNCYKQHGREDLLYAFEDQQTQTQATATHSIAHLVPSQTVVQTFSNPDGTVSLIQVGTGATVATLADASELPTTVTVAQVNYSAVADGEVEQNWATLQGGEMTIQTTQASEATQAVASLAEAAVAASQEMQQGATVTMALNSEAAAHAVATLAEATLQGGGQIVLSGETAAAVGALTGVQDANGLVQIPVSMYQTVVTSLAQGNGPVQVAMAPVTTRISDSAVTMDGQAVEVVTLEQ
# Hepatocyte nuclear factor 4-alpha (Homo sapiens), sequence (P41235 whole entry, looked up): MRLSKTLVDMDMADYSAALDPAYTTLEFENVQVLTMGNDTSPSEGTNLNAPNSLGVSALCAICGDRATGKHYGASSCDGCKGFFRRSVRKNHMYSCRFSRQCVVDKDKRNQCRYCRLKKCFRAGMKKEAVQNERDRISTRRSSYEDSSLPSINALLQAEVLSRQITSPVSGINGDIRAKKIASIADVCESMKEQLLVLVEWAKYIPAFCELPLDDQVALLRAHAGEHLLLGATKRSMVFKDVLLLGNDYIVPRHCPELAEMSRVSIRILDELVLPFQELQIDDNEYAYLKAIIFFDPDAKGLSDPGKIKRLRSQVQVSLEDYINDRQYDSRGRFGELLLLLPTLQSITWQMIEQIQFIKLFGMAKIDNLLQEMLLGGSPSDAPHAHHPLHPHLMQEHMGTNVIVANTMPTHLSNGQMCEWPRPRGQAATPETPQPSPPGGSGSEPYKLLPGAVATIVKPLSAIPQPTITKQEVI
# Retinoic acid receptor alpha (Homo sapiens), sequence (P10276 whole entry, looked up): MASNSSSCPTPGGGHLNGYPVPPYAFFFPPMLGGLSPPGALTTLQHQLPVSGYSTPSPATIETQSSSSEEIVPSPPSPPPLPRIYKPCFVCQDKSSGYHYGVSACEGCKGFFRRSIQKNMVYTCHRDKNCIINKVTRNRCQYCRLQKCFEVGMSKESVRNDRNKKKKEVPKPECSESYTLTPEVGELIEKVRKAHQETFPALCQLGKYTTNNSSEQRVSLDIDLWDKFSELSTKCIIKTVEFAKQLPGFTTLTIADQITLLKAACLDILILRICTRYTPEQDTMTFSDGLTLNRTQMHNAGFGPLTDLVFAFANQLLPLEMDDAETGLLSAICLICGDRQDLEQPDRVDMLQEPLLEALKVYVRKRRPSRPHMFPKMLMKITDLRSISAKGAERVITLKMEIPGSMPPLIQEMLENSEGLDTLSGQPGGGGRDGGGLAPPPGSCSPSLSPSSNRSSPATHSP
# X-box-binding protein 1 (Homo sapiens), sequence (P17861 whole entry, looked up): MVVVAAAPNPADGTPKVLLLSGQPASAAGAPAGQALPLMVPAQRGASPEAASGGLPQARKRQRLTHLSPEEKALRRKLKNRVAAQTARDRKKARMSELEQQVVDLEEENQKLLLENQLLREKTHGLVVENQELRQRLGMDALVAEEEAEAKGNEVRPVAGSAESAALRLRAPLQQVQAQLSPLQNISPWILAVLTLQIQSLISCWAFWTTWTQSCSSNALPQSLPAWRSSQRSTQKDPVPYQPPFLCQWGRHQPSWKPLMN
# human Retinoid X Receptor beta (RXRb), RXRB (gene 6257), sequence (P28702 whole entry, looked up, the tested form may be a part): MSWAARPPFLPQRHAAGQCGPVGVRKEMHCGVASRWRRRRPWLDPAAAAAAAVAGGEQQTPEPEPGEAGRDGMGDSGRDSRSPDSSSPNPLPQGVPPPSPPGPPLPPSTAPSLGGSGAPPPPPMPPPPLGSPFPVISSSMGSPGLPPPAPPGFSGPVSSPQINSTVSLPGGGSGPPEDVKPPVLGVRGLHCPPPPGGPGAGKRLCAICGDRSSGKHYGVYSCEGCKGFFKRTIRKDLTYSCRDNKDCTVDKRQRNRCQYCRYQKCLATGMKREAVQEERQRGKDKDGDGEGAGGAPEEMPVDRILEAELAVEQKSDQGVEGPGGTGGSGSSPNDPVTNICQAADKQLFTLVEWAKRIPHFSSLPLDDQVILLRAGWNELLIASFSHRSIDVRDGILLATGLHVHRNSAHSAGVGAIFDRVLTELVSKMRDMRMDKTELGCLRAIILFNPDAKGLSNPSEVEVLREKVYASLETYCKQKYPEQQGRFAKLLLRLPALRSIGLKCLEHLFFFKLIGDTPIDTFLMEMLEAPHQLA
compound,measurement,setting,value
COC(=O)CCSCCC(=O)OC,outcome,[1],inactive
same,outcome,[2],inactive
same,outcome,[3],inactive
same,outcome,[4],inactive
same,outcome,[5],inactive
same,outcome,[6],inactive
same,outcome,[7],inactive
same,outcome,[8],inactive
same,outcome,[9],inactive
same,outcome,[10],inactive
Brc1ccc(Oc2ccc(Br)cc2)cc1,outcome,[1],inactive
same,outcome,[2],inactive
same,outcome,[3],inactive
same,outcome,[4],inactive
same,outcome,[7],inactive
same,outcome,[9],inactive
same,outcome,[11],inactive
same,outcome,[12],inactive
same,outcome,[13],inactive
same,outcome,[14],inactive
same,outcome,[15],inactive
same,outcome,[16],inactive
same,outcome,[17],inactive
Nc1nnc(-c2ccc([N+](=O)[O-])o2)o1,outcome,[1],inactive
same,outcome,[2],inactive
same,outcome,[3],inactive
same,outcome,[4],inactive
same,outcome,[5],inactive
same,outcome,[6],inactive
same,outcome,[18],inactive
same,outcome,[8],inactive
same,outcome,[9],inactive
same,outcome,[10],inactive
same,outcome,[11],inactive
same,outcome,[12],inactive
same,AC50,[13],85.7 µM (active)
same,outcome,[14],inactive
same,outcome,[15],inactive
same,outcome,[16],inactive
same,AC50,[17],70.1 µM (active)
COc1c2occc2cc2ccc(=O)oc12,outcome,[1],inactive
same,outcome,[3],inactive
same,outcome,[6],inactive
same,outcome,[19],inactive
same,outcome,[8],inactive
same,AC50,[11],100 µM (active)
same,outcome,[12],inactive
same,outcome,[13],inactive
same,outcome,[14],inactive
same,outcome,[15],inactive
same,outcome,[16],inactive
same,outcome,[17],inactive
CCC(C)C1N=C(C)C(C)S1 (stereo unspecified),outcome,[1],inactive
same,outcome,[2],inactive
same,outcome,[3],inactive
same,outcome,[6],inactive
same,outcome,[19],inactive
same,outcome,[7],inactive
same,outcome,[9],inactive
same,outcome,[10],inactive
same,outcome,[20],inactive
same,outcome,[11],inactive
same,outcome,[12],inactive
same,outcome,[14],inactive
same,outcome,[15],inactive
same,outcome,[17],inactive
CC(=O)c1nccs1,outcome,[1],inactive
same,outcome,[3],inactive
same,outcome,[4],inactive
same,outcome,[5],inactive
same,outcome,[6],inactive
same,outcome,[18],inactive
same,outcome,[7],inactive
same,outcome,[8],inactive
same,outcome,[20],inactive
same,outcome,[11],inactive
same,outcome,[13],inactive
same,outcome,[14],inactive
same,outcome,[15],inactive
same,outcome,[17],inactive
CC(C)CC(=O)O,outcome,[1],inactive
same,outcome,[3],inactive
same,outcome,[4],inactive
same,outcome,[6],inactive
same,outcome,[19],inactive
same,outcome,[18],inactive
same,outcome,[9],inactive
same,outcome,[10],inactive
same,outcome,[20],inactive
same,outcome,[12],inactive
same,outcome,[13],inactive
same,outcome,[14],inactive
same,outcome,[15],inactive
same,outcome,[17],inactive
c1cc(N(CC2CO2)CC2CO2)ccc1Cc1ccc(N(CC2CO2)CC2CO2)cc1 (stereo unspecified),outcome,[1],inactive
same,AC50,[2],26.4 µM (active)
same,outcome,[3],inactive
same,outcome,[4],inactive
same,AC50,[5],26.1 µM (active)
same,AC50,[6],6.26 µM (active)
same,outcome,[19],inactive
same,outcome,[18],inactive
same,outcome,[7],inactive
same,outcome,[8],inactive
same,outcome,[10],inactive
same,AC50,[20],8.18 µM (active)
same,outcome,[11],inactive
same,outcome,[12],inactive
same,AC50,[13],26.8 µM (active)
same,AC50,[14],81.6 µM (active)
same,AC50,[15],55.4 µM (active)
same,outcome,[16],inactive
same,AC50,[17],33.1 µM (active)
NC(=O)c1ccc([N+](=O)[O-])cc1Cl,outcome,[1],inactive
same,outcome,[2],inactive
same,outcome,[3],inactive
same,outcome,[4],inactive
same,outcome,[5],inactive
same,outcome,[18],inactive
same,outcome,[7],inactive
same,outcome,[8],inactive
same,outcome,[9],inactive
same,outcome,[10],inactive
same,outcome,[20],inactive
same,outcome,[11],inactive
same,outcome,[12],inactive
same,outcome,[13],inactive
same,outcome,[14],inactive
same,outcome,[15],inactive
same,outcome,[16],inactive
same,outcome,[17],inactive
